The target in the first experiment is PSMD14. The experiment in a line: pooled miR-30 sensor sort-seq; sequence = guide strand. To be noted: shRNA.
As for TTAACATTTTTAACAGTGCCAG, the sensor-assay potency score (higher = more potent) was -1.04. As for TTCTTCTACAGCCTTATTGTAA, the sensor-assay potency score (higher = more potent) is -1.22. On the same count and under the same terms, the figure for TAGCTTGGAACACTGGATCAAC is -0.999; for AAATTTAGCAACATCTTCTGTT it is 0.377; for ATCTTCTTCTTCTACAGCCTTA it is -0.913.

The target in another experiment is PSMG3. The experiment is described as above. To be noted: shRNA.
Regarding ATGGATGAGAGGCTCATCCTGC, the sensor-assay potency score (higher = more potent) was -1.3. On the same count and under the same terms, in the case of TCTGTTTCCAGCTTCTTGAGAC it was 0.0937; in that of TTCCAGCTTCTTGAGACACAAA, -1.35; in that of TTTTGTGGTGAGCACAGGCTTG, -0.949.

TTGAGACACAAACGCTACCAGG registered a sensor-assay potency score (higher = more potent) of -0.891.

The sequence TGAGACACAAACGCTACCAGGT yielded a sensor-assay potency score (higher = more potent) of -0.363.

AACGCTACCAGGTTCTTTGCAA gave a sensor-assay potency score (higher = more potent) of 0.042. The same measure, in the same setting: the figure for TTTGTGGTGAGCACAGGCTTGC is -0.665. Regarding TTGTCCTTCACGGCCACGGCGA, the sensor-assay potency score (higher = more potent) is -1.48. On the same count and under the same terms, the figure for TAAAAAAGAAATTTCCTCCTAC is 0.923; for TTCTCAAACACAAGCAACGATT it is -1.54. TCTTCTGCTTCGATATCACCAA displayed a sensor-assay potency score (higher = more potent) of -0.805.

The target in another experiment is PSPH. The experiment is described as above. To be noted: shRNA.
Consider AACCTGAACATTTCGCTCCTGT, for which the sensor-assay potency score (higher = more potent) was 0.681. Still for that read-out and setting: in the case of TAACTTGTAAAAATTCATCTGA it was 0.913. The same measure, in the same setting: in the case of TGCTATGAGTCTCTGCACCTGC it was 0.0571; in that of TTTGGCGTTATCCTTGACTTGT, -1.02. Still for that read-out and setting: in the case of TCTTCTCTGATGACCGTGCTGT it was 0.253; in that of TTATCCTTGACTTGTTGCCTGA, -0.324. For the sequence TCACTTTTCCTTTTCCACCAGA, the sensor-assay potency score (higher = more potent) was -0.287. The same measure, in the same setting: in the case of TTGCTCTGCTATGAGTCTCTGC it was -0.739; in that of TTAAAGTAGAATTTCAGCCTAT, 0.23. In the case of TAAGCAAACAGTATCAATCTGT, the sensor-assay potency score (higher = more potent) came out at 0.453. Same read-out and setting: the figure for AAAACCTGCATATTCACCGTTA is 0.263.

Another experiment concerns the target PSRC1. The description is as above. The conditions noted are these: shRNA.
Sequence TTTGCTACTGAAGTCTTGCTTG gave a sensor-assay potency score (higher = more potent) of -0.274. Sequence TCTGGAGTCACCAACACTGTTA registered a sensor-assay potency score (higher = more potent) of -0.586. Still for that read-out and setting: the figure for TATCATTACTCCGGAGTCGAGG is -0.921; for TCGAGTTGACAGAGAATCCGGA it is 0.42. Same read-out and setting: in the case of TCGCTGGGAAACAGGAACCTTG it was -1.78; in that of TAGGCTGAGCCTCACACCCTGG, -1.11; in that of TTGACAGAGAATCCGGAGGTAG, -1.05. Still for that read-out and setting: in the case of TATTTGTTCATTTCACTGCTGG it was 0.584. For TTTCCCGCACTCTGTGTCCTGC, the sensor-assay potency score (higher = more potent) was -0.995. On the same count and under the same terms, the figure for TCGGACAGGACTATCCTTCAGC is -0.556. On the same count and under the same terms, the figure for TTCGAGTTGACAGAGAATCCGG is 0.0316.

These data come from the OligoGym collection.
Also: reference of the scale not given here.
